Source: PubChem (National Center for Advancing Translational Sciences (NCATS))
Giardia FBPA inh – Giardia lamblia aldolase inhibition | Potency, µM (doses to about 59.6 µM), most hits filed as inhibitors | AID 2451 | purified Giardia FBPA | A8B2U2 | hit rate 0.71% among 290,000; further: nearly all actives have a fitted effect of over 55% in size
Target sequence (A8B2U2 whole entry, looked up): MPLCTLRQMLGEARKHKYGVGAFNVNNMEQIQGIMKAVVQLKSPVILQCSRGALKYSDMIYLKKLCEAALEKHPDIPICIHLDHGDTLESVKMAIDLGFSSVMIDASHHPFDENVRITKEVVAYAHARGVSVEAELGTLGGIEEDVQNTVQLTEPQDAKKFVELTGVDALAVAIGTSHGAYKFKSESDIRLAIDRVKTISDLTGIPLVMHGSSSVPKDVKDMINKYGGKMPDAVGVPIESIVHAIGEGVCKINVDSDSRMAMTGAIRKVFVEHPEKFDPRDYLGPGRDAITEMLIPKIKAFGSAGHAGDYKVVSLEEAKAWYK
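Giardia FBPA (40 nM reagent) was preincubated 10 min at RT with compound (up to 57.5 uM final), then substrate plus GAPDH/TPI/NAD/arsenate coupling system with diaphorase/resazurin was added; resorufin fluorescence (525/598 nm) was read after 20 min.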
AmpC inh detg – AmpC beta-lactamase inhibition with detergent present. Potency, µM (series often up to 114 µM), actives largely listed as inhibitors. hit rate 0.041% among 370,000. AmpC hydrolysis of nitrocefin, absorbance 480 nm, 0.01% Triton; further: nearly all actives have a fitted effect of over 25% in size
Target sequence (P00811 whole entry, looked up): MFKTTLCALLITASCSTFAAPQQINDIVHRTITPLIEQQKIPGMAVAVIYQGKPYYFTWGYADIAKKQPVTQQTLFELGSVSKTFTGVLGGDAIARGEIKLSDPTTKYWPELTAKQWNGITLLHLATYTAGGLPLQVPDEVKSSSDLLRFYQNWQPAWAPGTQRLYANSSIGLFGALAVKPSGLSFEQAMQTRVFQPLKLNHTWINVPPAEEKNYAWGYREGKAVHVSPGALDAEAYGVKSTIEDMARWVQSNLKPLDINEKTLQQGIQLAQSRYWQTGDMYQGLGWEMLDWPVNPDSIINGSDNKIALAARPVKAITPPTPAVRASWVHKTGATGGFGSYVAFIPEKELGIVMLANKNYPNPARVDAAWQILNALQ
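20 mM phosphate pH 7.0 + 0.01% (detergent screen) or 0.0001% Triton X-100; 5.3 nM AmpC reagent; cpd preinc 15 min RT; nitrocefin (800 uM stock) to start; A480 q20 s × 4 min; Activity was normalised to no-enzyme and no-compound control wells.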
AMA1-RON2 inh – disrupts binding of P. falciparum AMA1 to RON2; Potency, µM (highest dose often 58.2 µM), actives largely listed as inhibitors; AID 720542; AlphaScreen AMA1-biotinylated RON2 peptide binding; hit rate 0.2% among 360,000; further: nearly all actives have a fitted effect of over 45% in size
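AMA1 (3D7) with his tag at 25 nM final met compounds first, then biotinylated RON2 peptide at 25 nM; detection used donor plus acceptor beads, 10 µg/mL apiece, read by AlphaScreen after 30 min at room temperature.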
LmPK inh – blocks Leishmania mexicana pyruvate kinase activity; Q27686; purified LmPK, Kinase-Glo ATP luminescence, 1 h; Potency, µM (highest dose often 57.5 µM), actives largely listed as inhibitors; hit rate 0.37% among 290,000; AID 1721
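Purified LmPK (0.1 nM) with 0.5 mM PEP and 0.1 mM ADP in imidazole buffer pH 7.2 with MgCl2/KCl, 1 h at room temperature. ATP formed was read by luciferase luminescence and normalized to no-enzyme and uninhibited controls.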
AmpC inh no detg – AmpC beta-lactamase inhibition without detergent | Potency, µM (doses to about 57.1 µM), hits mostly inhibitors | P00811 | AID 485341 | hit rate 0.52% among 330,000 | AmpC nitrocefin hydrolysis, absorbance 480 nm, 0.0001% Triton; further: nearly all actives have a fitted effect of over 20% in size
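20 mM phosphate pH 7.0 + 0.01% (detergent screen) or 0.0001% Triton X-100; 5.3 nM AmpC reagent; cpd preinc 15 min RT; nitrocefin (800 uM stock) to start; A480 q20 s × 4 min; Activity was normalised to no-enzyme and no-compound control wells.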
Numbers stand for hits; – = inactive; ? = inconclusive; · = no result shown; ! = not active in a repeat; [ ] = another dose, or the depositor's remark. Only some compounds are listed: those with a hit (about 1.3% of all), similar ones and a draw of the others. The call rests on the fitted dose curve; in most records, active means well fitted curve in the direction sought with a large enough effect; inconclusive means small, poorly fitted or top-dose-only effect, or another doubt; inactive means no such curve, though single readings can be large; an effect the other way counts as inactive or inconclusive.

SMILES	Giardia FBPA inh	AmpC inh detg	AMA1-RON2 inh	LmPK inh	AmpC inh no detg
CC1=C(C(=O)N2CCOCC2)CC(CC(=O)NC2CCCCC2)C(=O)N1Cc1ccc(C(C)(C)C)cc1 (configuration not stated)	·	·	–	·	·
Cc1ccc(C)c(-n2c(-c3csc(C)c3)n[nH]c2=S)c1	–	–	–	7.94µM	–
Cc1ccc(NCN2C(=O)C3C4C=CC(C4)C3C2=O)cc1 (configuration not stated)	–	–	–	–	–
COc1ccc2nc3c(cc2c1)Cc1ccccc1-3	17.7µM	·	·	·	·
N#C/C(=C\c1ccc(O)c(O)c1)C(=O)c1ccc(O)c(O)c1	–	?	?	·	–
Cc1nc2ccc(NC(=O)N(C(C)C)C(C)C)cc2s1	–	–	–	–	–
O=C1c2ccccc2C(=O)c2cc(S(=O)(=O)Nc3ccccc3)ccc21	–	–	–	–	28µM
COc1cc(NC(=S)NCCCN2CCOCC2)c(OC)cc1Cl	–	?	–	–	–
CN(C)[C@@H]1C(=O)C(C(N)=O)=C(O)[C@@]2(O)C(=O)C3=C(O)c4c(O)cccc4[C@@](C)(O)C3[C@H](O)C12 (some centres not stated)	·	?	1.4µM!	·	–
CCOC(=O)C1=C(N)OC2=C(C(=O)CCC2)C1c1cccs1 (configuration not stated)	13µM	–	–	–	–
CCc1cc2c(cc3c(=O)n(CC(=O)NCCc4ccc(OC)cc4OC)nc(CC)n32)s1	·	–	·	·	·
CCCCOc1ccc(C(=O)NCC(=O)NCCOc2ccccc2)cc1	·	?	–	·	35µM
COC(=O)C1=C(C)NC(C)=C(C(=O)OCC(C)C)C1c1ccccc1[N+](=O)[O-] (configuration not stated)	·	·	14.1µM	·	·
Cc1ccccc1-c1nc(CNC(=O)NC2CCCCC2)c(C)o1	·	–	·	·	·
Cc1c(C(=O)NCCSCc2c(Cl)cccc2Cl)cccc1[N+](=O)[O-]	–	–	–	–	–
Oc1ccccc1C=NNC(=S)NC1CC2C=CC1C2 (configuration not stated)	·	·	–	·	·
Cc1[nH]c2ccccc2c1C(=O)C(C)OC(=O)c1ccc(NC(=O)CC#N)cc1 (configuration not stated)	·	–	–	·	–
CCN(CC(=O)Nc1c(F)cccc1F)C(=O)c1cccc(S(=O)(=O)N2CCc3ccccc3C2)c1	·	–	–	·	–
COc1ccc(Oc2nc(SC)nc3ccccc23)cc1	–	–	–	–	0.159µM
CCOC(=O)c1cnc2c(ccc3ccccc32)c1Nc1ccc(N(C)C)cc1	·	–	·	·	·
CCCn1cnc2c(N)c(C)c(C)cc21	–	–	–	–	0.32µM
CC(=O)c1ccc(NC(=O)c2cc(CC(C)C)on2)cc1	–	?	–	–	50.1µM
CC(Sc1ccccc1)C(=O)Nc1ccccc1C(=O)N1CCOCC1 (configuration not stated)	–	–	–	–	0.28µM
C=C[C@@]1(C)CC[C@H]2C(=CC[C@@H]3[C@]2(C)CCC[C@@]3(C)C(=O)O)C1	–	·	·	·	·
O=C(NCc1ccccc1F)c1cccc(NC(=O)N2CCSc3ncccc32)c1	·	–	·	·	·
SMILES	Giardia FBPA inh	AmpC inh detg	AMA1-RON2 inh	LmPK inh	AmpC inh no detg
CSc1nc(O)c(N=Nc2ccc(F)cc2F)c(=O)[nH]1	–	–	–	15.8µM	–
COCCCn1c(SCc2ccccc2F)nc2c(sc3ccccc32)c1=O	·	–	·	·	·
Cc1cccc(-n2c(=O)c3ccccc3n(Cc3ccccc3)c2=O)c1	·	–	·	·	·
COC(=O)c1nc2ccc(N3CCOCC3)cc2c(C)c1C(=O)OC	7.9µM	?	–	–	–
CCOc1ccc(Br)cc1CNc1ccc2c(c1)OCCO2	–	–	32µM	–	–
COC(=O)C1=C(C)NC(C)=C([N+](=O)[O-])[C@H]1c1ccccc1C(F)(F)F	–	·	·	·	·
N/C(=N\OC(=O)c1cccc(Br)c1)c1ccc(Br)cc1	–	–	–	–	–
Cc1[nH]c2ccccc2c1C(=O)C(C)OC(=O)c1ccccc1NCCO (configuration not stated)	·	?	–	·	28.2µM
CC1=NN(c2ccccc2)C(=O)/C1=C/N(C)C	–	–	–	–	–
COc1ccc(S(=O)(=O)N(C)C2CCN(C)CC2)cc1	–	?	–	–	10µM
CSc1ncccc1C(=O)N1CCC(C)(C(=O)O)C1 (configuration not stated)	·	·	–	·	·
CSCC[C@H](NC(=O)c1ccc(OCC2CCCO2)cc1)c1nc2ccccc2[nH]1 (some centres not stated)	·	·	–	·	–
Cc1cccc(C(C)C)c1NC(=O)COC(=O)c1cccc(S(=O)(=O)N2CCc3ccccc3C2)c1	–	–	–	–	7.9µM
C/C(=N\Nc1nc(-c2ccc(C)cc2C)cs1)c1cc2ccccc2oc1=O	–	?	–	–	20µM
CCc1ccc2occ(CC(=O)Nc3sc4c(c3C(=O)NCCOC)CCCC4)c2c1	·	–	·	·	·
O=C(O)CCCNc1cc(N2CCN(C3CCCCC3)CC2)c2noc3c2c1C(=O)c1ccccc1-3	·	–	·	·	·
CCCc1ccc(C(=O)O/N=C(\N)c2ccccn2)cc1	–	–	–	16µM	–
O=C(Nc1ccc2nc(SCc3ccccc3)sc2c1)c1ccccc1F	·	–	·	·	·
COc1ccccc1N1CCN(CCC(=O)Nc2ccc3c(c2)OCO3)CC1	–	?	–	–	–
Cc1nc(-c2coc3cc(O)c(C)cc3c2=O)cs1	–	–	–	7.1µM	–
Oc1ccc(Br)cc1CNc1cnc2ccccc2c1	–	–	–	–	18µM
CCN1CCN(Cc2cccc(Oc3ccccc3)c2)CC1	?	–	–	–	–
O=[N+]([O-])c1cccc(Cn2cnc3c(=S)nc[nH]c32)c1	·	·	–	·	·
C=CCOC(=O)C1=C(C)NC(SCC(=O)Nc2ccc(C)c(Cl)c2)=C(C#N)C1c1ccco1 (configuration not stated)	–	?	–	–	7.9µM
CCCCn1c(-c2sccc2C)n[nH]c1=S	–	–	–	32µM	–
SMILES	Giardia FBPA inh	AmpC inh detg	AMA1-RON2 inh	LmPK inh	AmpC inh no detg
O=C(O)CCC(C(=O)O)N1C(=O)C2C3CCC(C3)C2C1=O (configuration not stated)	·	·	–	·	·
CCOC(=O)c1c(C)oc2ncnc(NCCCN3CCN(c4cc(C)ccc4C)CC3)c12	·	–	·	·	·
Oc1c(Cl)cc(Cl)cc1/C=N/NC(=S)NC1CC2C=CC1C2 (configuration not stated)	–	–	–	–	8.9µM
CC(C)C(NS(=O)(=O)c1cccs1)C(=O)NCc1ccc2c(c1)OCO2 (configuration not stated)	–	–	–	–	40µM
COc1ccc(NC(=O)CSc2nnc(C)n2C2CC2)cc1S(=O)(=O)N1CCOCC1	·	–	–	·	–
N/C(=N\OC(=O)c1ccc2c(c1)OCO2)c1cccnc1	–	–	–	25µM	–
O=[N+]([O-])c1ccccc1NC(=S)N/N=C/c1ccc(O)c(O)c1	?	–	–	–	4.47µM
